The record followed here is PubChem BioAssay AID488890 (Southern Research Specialized Biocontainment Screening …, 2010).

The term inhibition denotes the change of the read-out against control, counted positive when it falls.

In all, about 320,000 compounds went through this assay and about 1,300 (0.41%) were called active. Inconclusive results (about 3%) are left out. The rule behind the calls is not given here. Not all results are given here. Entries with a potency or affinity are not part of this list.

The nature of this test: growth inhibition of non-replicating M. tuberculosis (AID 488890).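 Note: plate controls were DMSO cells for no effect and high antibiotic wells for full effect.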 The following applies: Mycobacterium tuberculosis non-replicating, at 25 µM, stronger effect = higher value.
Consider `Cc1ccc(S(=O)(=O)NCc2cccnc2)cc1C`, for which the inhibition is 3.38%.

Take `Cn1c(SCc2nc3ccccc3[nH]2)nnc1-c1cnccn1`: the inhibition turned out to be 11%.

In the case of `COc1ccc(CCNC(=O)C2CCN(C(=O)c3ccc(Br)cc3)CC2)cc1OC`, the inhibition was -3.89%.

Take `CCOC(=O)Cn1c(=O)oc2ccc(C)cc21`: the inhibition turned out to be 16.3%.

With `CCn1cc(/C=N/NC(=O)c2ccc3c(c2)OCO3)c(C)n1`, the inhibition was -8.38%.

Take `CCN(CC)C(=O)c1sc2nc(Cc3ccccc3)[nH]c(=O)c2c1C`: the inhibition turned out to be 11%.

Take `O=C(Nc1ccc(S(=O)(=O)Nc2ncccn2)cc1)C1=NN(c2ccccc2)C(=O)CC1`: the inhibition is 36.2%.

`O=C(N/N=C/c1ccc(N2CCOCC2)cc1)C1CC1`: the inhibition turned out to be 3.95%.

For the compound `COC1CCCN(Cc2c(C(=O)N3CCN(C4CCCCC4)CC3)nc3ccccn23)C1` (stereo not given), the inhibition was 6.53%.

Consider `O=C(C1=C[C@H](c2ccc(C(F)(F)F)cc2)C[C@H](OCc2ccc(CO)cc2)O1)N1CCCCCCC1`, for which the inhibition stood at 23%.

`Cc1cccc(CN2CCc3c([nH]c4ccccc34)C2C(C)(C)C)n1` (stereo not given): the inhibition was 14.5%.

As to `OC(CNCC1CCCO1)COc1ccc(OCC(O)CNCC2CCCO2)cc1` (stereo not given), the inhibition stood at 10.8%.

On to `OC(CNCC1CCCO1)Cn1c2ccccc2c2ccccc21` (stereo not given), for which the inhibition came out at 25.3%.

Take `Cc1ccc(O)c(CNc2nccs2)c1`: the inhibition was -1.47%.

For the compound `O=C(CCNS(=O)(=O)c1ccc(OC(F)(F)F)cc1)N1CCN(C/C=C/c2ccccc2)CC1`, the inhibition is 47.4%.

Regarding `O=C1CNC(=S)N1CCCn1ccnc1`, the inhibition came out at 2.92%.

With `CCOC(=O)c1ccc(NC(=O)CCc2ccc(C)o2)cc1`, the inhibition was 79.2%.

With `Cc1ccc(CCC(=O)Nc2ccc(C#N)cc2)o1`, the inhibition turned out to be 50.3%.

Consider `Cc1ccc(CCC(=O)Nc2ccc(CC(=O)O)cc2)o1`, for which the inhibition amounted to 9.94%.

Turning to `CC(=O)Nc1ccc(NC(=O)CCc2ccc(C)o2)cc1`, the inhibition worked out at 16.7%.

Regarding `O=C(N/N=C\c1ccncc1)c1ccccc1O`, the inhibition amounted to 19.9%.

In the case of `O=C(N/N=C/c1ccc(OCc2ccccc2)cc1)c1ccco1`, the inhibition stood at 6.81%.

In the case of `Cc1noc(C)c1COC(=O)CCc1nc2ccccc2c(=O)[nH]1`, the inhibition is -4.31%.

Take `COc1ccc(NC(=O)Nc2c(O)ccc3ccccc23)cc1`: the inhibition amounted to 17.9%.

For `COc1ccc(C(=O)Nc2ccc(O)c3ccccc23)cc1`, the inhibition worked out at 75.7%.

On to `CCCNc1nc2nc3ccccn3c(=O)c2cc1C(=O)NCCN1CCOCC1`, for which the inhibition is -18.1%.

With `O=C(Nc1c(F)cc(F)cc1Br)c1cc(-c2ccc(O)cc2)on1`, the inhibition came out at 79.2%.

Consider `COc1ccc(-c2cc(C(=O)Nc3c(F)cc(F)cc3Br)no2)cc1`, for which the inhibition turned out to be 79.1%.

As for `O=S1(=O)N=C(N/N=C/c2ccccn2)c2ccccc21`, the inhibition amounted to 10.2%.

With `CN(/N=C/C=C/c1ccccc1)C1=NS(=O)(=O)c2ccccc21`, the inhibition was -1.47%.

As to `COc1ccccc1NC(=O)CC1SC(=N)N(c2ccccc2)C1=O` (stereo not given), the inhibition is -5.17%.

With `Cc1cc(S(=O)(=O)NCCC2=CCCCC2)ccc1Br`, the inhibition amounted to 34.3%.

For `O=C(NC(=S)NCC1CCCO1)c1ccc(Br)o1` (stereo not given), the inhibition was -17.8%.

Take `NS(=O)(=O)c1ccc(NC(=O)Cn2nc(C(=O)O)c3ccccc3c2=O)cc1`: the inhibition was 2.92%.

Consider `Cc1ccc2cc(/C=N/NC(=O)CN3CCOCC3)c(Cl)nc2c1`, for which the inhibition is 6.43%.

For `COc1cc(C2N(c3ccc(Cl)cc3)C(=O)C3CCCN32)cc(OC)c1OC` (stereo not given), the inhibition is -23.2%.

Consider `COc1ccc(Cc2nnc(NC(=O)c3c(-c4ccccc4)noc3C)s2)cc1`, for which the inhibition was determined as 4.39%.

Turning to `CCc1nnc(NC(=O)c2c(-c3ccccc3)noc2C)s1`, the inhibition amounted to 13.3%.

Consider `CC1(C)CC(=O)C(Sc2ccccc2C(=O)O)=C(O)C1`, for which the inhibition was -8.16%.

For the compound `COc1ccc(C(=O)C[n+]2ccc3c(c2)nc(-c2ccccc2)n3C)cc1`, the inhibition came to 65.3%.

`O=C(CN1CCN(c2ccc(Cl)cc2)CC1)Nc1cccc(F)c1`: the inhibition was 69%.

In the case of `COCc1cc(C)nc2sc(C(=O)N3CCCC3)c(N)c12`, the inhibition came to 3.21%.

With `CCC(CC)c1nnc(NC(=O)c2ccco2)s1`, the inhibition was 14.7%.

For the compound `CCC(CC)c1nnc(NC(=O)c2cc(-c3ccccc3)nc3ccccc23)s1`, the inhibition is 18.4%.

On to `CCCCn1c(O)c(/C=C2\C=Nc3ccccc32)c(=O)[nH]c1=O`, for which the inhibition came to 59%.

Consider `O=c1[nH]c(=O)n(Cc2ccccc2)c(O)c1/C=C1\C=Nc2ccccc21`, for which the inhibition worked out at 66.3%.

For `O=c1[nH]c(=O)n(Cc2ccccc2Cl)c(O)c1C=Nc1ccc(F)cc1`, the inhibition was -1.58%.

Consider `Cn1c(O)c(/C=C2/C=CC=N2)c(=O)[nH]c1=O`, for which the inhibition was 75.9%.

For the compound `CCCCn1c(O)c(/C=N/NC(=O)c2ccncc2)c(=O)[nH]c1=O`, the inhibition stood at 53.7%.

`CCCCn1c(O)c(C=NCCCn2ccnc2)c(=O)[nH]c1=O`: the inhibition came to 5.46%.

For the compound `O=C(Nc1cccc(-n2cnnn2)c1)c1ccncc1`, the inhibition was found to be 0.55%.

As for `Cc1[nH]c2ccc(F)cc2c1CCN(Cc1ccncc1)C(=S)Nc1cccc(F)c1`, the inhibition was determined as 16.2%.

For `COc1ccc(/C=N/NC(=O)NC23CC4CC(CC(C4)C2)C3)c(OC)c1`, the inhibition was 27.6%.

Regarding `Cc1ccc(-c2noc(=O)n2CC(=O)Nc2ccc(S(=O)(=O)NC3CC3)cc2)cc1`, the inhibition came out at 11.5%.

As to `O=C(NCCN1CCN(c2ccccc2)CC1)C1CCN(S(=O)(=O)c2cccc3nonc23)CC1`, the inhibition worked out at 18.8%.

For `O=C(NC1CCCCCC1)c1ccc(CS(=O)(=O)Cc2ccc(F)cc2)o1`, the inhibition is 1.29%.

For the compound `Nc1nc(NCc2c(F)cccc2Cl)nn1-c1ccccc1`, the inhibition stood at 2.25%.

In the case of `CCCSc1nnc(Cn2c(=O)sc3ccccc32)n1-c1ccccc1`, the inhibition was determined as 7.2%.

As to `CN(CC(=O)Nc1cccc(F)c1)C(=O)c1ccc(OCC2CCCO2)cc1` (stereo not given), the inhibition is -4.27%.

For `Cc1ccc(S(=O)(=O)N2CCC(C(=O)OCC(=O)NCCc3ccccc3)CC2)cc1C`, the inhibition was 27.8%.

Regarding `CCOC(=O)C1CCN(S(=O)(=O)c2ccc(C)c(C)c2)CC1`, the inhibition was -7.38%.

As to `O=C(NCCC(=O)N(CCc1ccccc1)Cc1ccccc1)c1ccc(Br)cc1`, the inhibition turned out to be 22.1%.

For the compound `Fc1ccc2nc(C(F)(F)F)cc(N3CCOCC3)c2c1`, the inhibition is -5.99%.

With `COc1ccccc1-c1nnc(Nc2nc3c(OC)cccc3s2)o1`, the inhibition is 19%.

As to `COc1cccc2sc(NN)nc12`, the inhibition was -6.89%.

`COc1cccc2sc(Nc3nc(-c4ccncc4)cs3)nc12`: the inhibition came out at 31.8%.

As to `COc1ccc(-c2nnc(Nc3nc4c(OC)cccc4s3)o2)c(OC)c1`, the inhibition came to 60.8%.

As for `O=C1Cc2ccccc2C(=O)N1Cc1ccccc1`, the inhibition was -3.14%.

Consider `Cc1cc(C)nc(NC(=O)c2ccc(Br)s2)n1`, for which the inhibition stood at 55.2%.

With `COc1ccc(Cl)cc1NC(=O)CN(C)C(=O)c1ccc(-n2cncn2)cc1`, the inhibition was 0.55%.

Consider `Nc1c(-c2ccccc2)cnn1-c1ccccc1`, for which the inhibition was -6.23%.

On to `O=C(Nc1cccnc1)c1ccc(-c2cc(Cl)ccc2Cl)o1`, for which the inhibition is -8.82%.

On to `O=C(NNC(=O)c1ccccc1O)c1ccc(-c2ccc([N+](=O)[O-])cc2)o1`, for which the inhibition is -16.6%.

Consider `CCOC(=O)c1cccc(NC(=O)c2cccnc2)c1`, for which the inhibition is -4.27%.

Consider `COC(=O)c1sccc1-c1ccc(C(=O)Nc2cccnc2)o1`, for which the inhibition is -4.8%.

Regarding `CC(=O)NC(=O)c1ccc(-c2ccc(Cl)cc2)o1`, the inhibition came to 57.6%.

Consider `O=C(Nc1cccnc1)c1cc(-c2ccc(Cl)cc2)on1`, for which the inhibition stood at 71%.

Regarding `CCN(CC(=O)Nc1c(F)cccc1F)C(=O)CNC(=O)c1ccc2ccccc2c1`, the inhibition came out at 18.6%.

On to `CN(C)S(=O)(=O)c1cccc(C(=O)NC(=S)N(CCC#N)Cc2cccnc2)c1`, for which the inhibition is 42.5%.

As for `COCC(=O)N1CCC(Oc2ccc(C(=O)N3CCCCCC3)cc2)CC1`, the inhibition is -1.31%.

Consider `COc1ccc(-c2sc3ccccc3c2-c2ccc(O)cc2)cc1`, for which the inhibition was determined as 17.4%.

As for `COc1ccc(NC(=O)CN(C)S(=O)(=O)c2ccc3c(c2)CCCN3C(C)=O)cc1`, the inhibition was -3.38%.

On to `Cc1onc(C(=O)N2CCC(Cc3ccccc3)CC2)c1[N+](=O)[O-]`, for which the inhibition is -6.71%.

Consider `CCOC(=O)CSc1nc2c(sc(=S)n2-c2ccc(CC)cc2)c(=O)[nH]1`, for which the inhibition stood at 48.4%.

`COc1ccc(NC(=O)CNc2ccccc2N2CCCC2=O)cc1S(=O)(=O)N1CCOCC1`: the inhibition came to 13.9%.

Consider `Cn1cccc1CC(=O)N/N=C/c1cc([N+](=O)[O-])ccc1Cl`, for which the inhibition came to 14.2%.

Regarding `COC(=O)c1ccc(-c2ccc(C(c3c(C)[nH][nH]c3=O)c3c(C)[nH][nH]c3=O)o2)cc1`, the inhibition turned out to be 36.5%.

With `Cc1[nH][nH]c(=O)c1C(c1ccc(-c2cccc(C(=O)O)c2)o1)c1c(C)[nH][nH]c1=O`, the inhibition is -6.98%.

In the case of `Cc1c(NC(=S)NC(NC(=O)C(C)(C)C)C(Cl)(Cl)Cl)c(=O)n(-c2ccccc2)n1C` (stereo not given), the inhibition worked out at 1.72%.

Turning to `O=C1OCC(CO)(CO)N=C1NNc1ccccc1[N+](=O)[O-]`, the inhibition was 4.31%.

`CC1(CC(=O)N/N=C/c2ccc(-c3ccc(Cl)cc3)o2)OCCO1`: the inhibition is 69.5%.

As to `O=C(CN1CCOCC1)N/N=C/c1ccc(-c2cccc(Cl)c2Cl)o1`, the inhibition was 20.1%.

Regarding `O=C(CN1CCOCC1)N/N=C/c1ccc(-c2ccc(C(=O)O)cc2)o1`, the inhibition is 2.35%.

Turning to `Cc1ccc(C(=O)N/N=C/c2ccc(-c3cccc(Cl)c3)o2)cn1`, the inhibition is -3.58%.

As for `Cc1ccc(C(=O)N/N=C\c2ccc(-c3ccc(Cl)c(Cl)c3)o2)cn1`, the inhibition was 16.6%.

Turning to `CCC(=O)N/N=C/c1ccc(-c2ccc([N+](=O)[O-])cc2)o1`, the inhibition was found to be 74.5%.

For the compound `CN(C)c1ccc(C(=O)N/N=C/C23CC[C@@H](O)CC2(O)CC[C@@H]2[C@@H]3CCC3(C)C(C4=CC(=O)OC4)CCC23O)cc1` (stereo not given in full), the inhibition is -3.55%.

For `CCOC(=O)c1cc(C)n(-n2cnnc2)c1C`, the inhibition is -3.13%.

`COc1ccc2c(c1)nc(SCC(=O)C(C)(C)C)n2C`: the inhibition came out at 7.17%.

On to `COc1ccc(N=C(C)C2=C(O)c3ccccc3C2=O)cc1`, for which the inhibition stood at 21%.

Consider `N#CC(=NCc1cccnc1)C1=C(O)c2ccccc2C1=O`, for which the inhibition is 16.1%.

As to `COC(=O)C1=C(C)N(CCCC(=O)O)C(=O)NC1c1ccc(OC)cc1` (stereo not given), the inhibition is -3.65%.

Consider `CCOc1ccc(N2CC(=O)N(c3ccc(OCC)cc3)CC2=O)cc1`, for which the inhibition came to 2.08%.

With `CCOc1ccc(N2C(=O)CNC2=S)cc1`, the inhibition worked out at 27.5%.

In the case of `CN(C(=O)c1ccccc1C(=O)OCC(=O)NCc1cccs1)C1CCCCC1`, the inhibition is -0.2%.

As to `O=C(c1ccc(Br)o1)N1CCN(c2ccc(F)cc2)CC1`, the inhibition is 66.9%.

Regarding `CN(C)C(=O)c1cccn1-c1ncc(C(F)(F)F)cc1Cl`, the inhibition was -7.62%.

For `O=c1c2ccccc2nc(-c2ccccc2)n1-c1ccccc1O`, the inhibition worked out at 49.7%.

Take `COc1ccccc1-n1c(-c2ccccc2Br)nc2ccccc2c1=O`: the inhibition is 5.34%.

Regarding `O=C(CCC(=O)N1CCN(c2ccc(F)cc2)CC1)c1ccc(Cl)cc1`, the inhibition was determined as 37.7%.
